Measured values as given in article PMC4336329 (PLoS ONE, 2015).
About 14,000 (4.5%) of roughly 310,000 compounds showed an effect of 50% or more. Effects have a minus sign here. Only a selection was taken, and strong results are over-represented in it overall.

Molecular target: human ether-à-go-go-related gene (hERG) potassium channel (human, UniProt Q12809)
Test: primary screen, population patch clamp on CHO cells stably expressing hERG; higher = less effect of the substance
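Further: peak tail current of the secondary pulse compared with the same well before compound.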

human ether-à-go-go-related gene (hERG) potassium channel, sequence (Q12809 whole entry, looked up): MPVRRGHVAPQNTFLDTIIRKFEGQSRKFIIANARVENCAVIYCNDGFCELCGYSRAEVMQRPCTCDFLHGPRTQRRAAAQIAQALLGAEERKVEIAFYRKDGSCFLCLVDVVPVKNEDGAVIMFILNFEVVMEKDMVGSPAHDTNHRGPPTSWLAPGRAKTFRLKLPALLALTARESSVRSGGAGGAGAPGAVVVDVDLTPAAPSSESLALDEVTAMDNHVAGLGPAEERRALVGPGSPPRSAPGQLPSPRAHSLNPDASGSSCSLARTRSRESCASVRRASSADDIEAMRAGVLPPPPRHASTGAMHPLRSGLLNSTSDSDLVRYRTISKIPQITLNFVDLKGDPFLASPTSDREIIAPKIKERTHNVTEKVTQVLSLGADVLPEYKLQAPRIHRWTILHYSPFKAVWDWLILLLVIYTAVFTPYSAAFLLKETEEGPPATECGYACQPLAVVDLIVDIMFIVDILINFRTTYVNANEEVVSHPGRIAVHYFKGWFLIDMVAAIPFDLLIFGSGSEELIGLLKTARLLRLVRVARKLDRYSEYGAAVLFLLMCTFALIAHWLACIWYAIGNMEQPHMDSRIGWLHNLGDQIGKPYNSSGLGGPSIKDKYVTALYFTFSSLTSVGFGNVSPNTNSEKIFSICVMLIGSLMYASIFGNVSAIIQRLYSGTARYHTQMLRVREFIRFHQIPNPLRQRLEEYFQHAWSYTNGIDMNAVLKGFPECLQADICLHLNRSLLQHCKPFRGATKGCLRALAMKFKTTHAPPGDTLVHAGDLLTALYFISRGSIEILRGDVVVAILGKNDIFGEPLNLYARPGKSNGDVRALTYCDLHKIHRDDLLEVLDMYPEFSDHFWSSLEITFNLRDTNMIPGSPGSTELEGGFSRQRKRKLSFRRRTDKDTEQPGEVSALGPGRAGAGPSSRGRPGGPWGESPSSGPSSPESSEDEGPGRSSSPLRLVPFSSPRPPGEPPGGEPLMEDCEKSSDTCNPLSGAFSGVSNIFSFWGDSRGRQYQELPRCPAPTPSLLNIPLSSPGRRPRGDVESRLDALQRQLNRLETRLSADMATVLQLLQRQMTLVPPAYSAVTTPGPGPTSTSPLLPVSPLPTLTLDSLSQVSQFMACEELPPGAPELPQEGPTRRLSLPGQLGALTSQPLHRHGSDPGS

Row | Structure (SMILES) | hERG current change (%, negative = inhibition) at 10uM [%]
1 | CCN(CC(=O)Nc1c(F)cccc1F)C(=O)C1CCC1 | -13.8
2 | CC(C)N(Cc1cc2ccccc2[nH]c1=O)C(=O)c1cccc([N+](=O)[O-])c1 | -13.4
3 | CCN1CCCC1CNC(=O)C1CCN(Cc2nc(-c3cccc(Br)c3)oc2C)CC1 (stereo not shown) | -9.4
4 | O=C(CCS(=O)(=O)c1ccc2c(c1)NC(=O)CS2)NCCc1ccccc1 | 8.31
5 | COc1cc(CCC(C)NCc2ccccc2)ccc1O (stereo not shown) | -3.87
6 | COc1ccccc1N1CCN(C2CCCN(Cc3cc(F)cc(F)c3)C2)CC1 (stereo not shown) | -6.62
7 | Cc1ccc(NC(=O)CCc2nnc(SCC(=O)Nc3ccccc3C)n2C)cc1Cl | 14.5
8 | NC1=NC(=Nc2ccccc2)c2ccccc21 | 8.33
9 | CN(CC(=O)Nc1cccc(F)c1)C(=O)CCC1CCCCC1 | 17.7
10 | O=C(NCCc1ccccc1)C(=O)NCC1CCCN1S(=O)(=O)c1ccccc1 (stereo not shown) | -41.9
11 | CNC(=O)c1cc(OCC(F)(F)F)ccc1OCC(F)(F)F | -4.26
12 | CCN1CCN(C(=O)C2CCN(c3nnc(C)c4c(C)n(-c5ccc(C)cc5)nc34)CC2)CC1 | 3.86
13 | Fc1ccccc1CNCCc1ccc2c(c1)OCO2 | -7.43
14 | CCc1ccc(-c2nn[nH]n2)cc1 | 4.61
15 | COc1ccccc1N1CCN(CCCCOc2ccc(C)cc2C)CC1.O=C(O)C(=O)O | -50.3
16 | COc1ccc(CN(C)C(=O)CNC(=O)CNC(=O)c2ccc(Cl)cc2Cl)cc1F | -43.5
17 | Cc1cc(O)c(C=O)c2c1C(=O)Oc1c(CO)c(O)c3c(c1O2)C(O)OC3=O (stereo not shown) | 0.355
18 | CCc1nnc(NC(=O)CSc2nnc(-c3cccnc3)n2CCc2ccccc2)s1 | -2.07
19 | Cc1nn(C)c(Cl)c1CN1CCCC(C(=O)Nc2cccc(-n3cccn3)c2)C1 (stereo not shown) | -50.2
20 | C/C(=N/NS(=O)(=O)c1cc(C)ccc1C)c1ccncc1 | 11
21 | O=C(CN1CCN(S(=O)(=O)c2ccc(F)cc2)CC1)Nc1ccc2c(c1)OCCO2 | -10.9
22 | CCCCNC(=O)CSc1nc2cc3c(cc2c(=O)n1CCCN(CC)CC)OCO3 | -62.6
23 | COC(=O)C1CCN(CCCOc2ccc(CN3CCN(c4ccc([N+](=O)[O-])cc4)CC3)cc2)CC1 | -74.3
24 | CS(=O)(=O)NCc1nnc(SCC(=O)NC2CCCCC2)n1-c1ccc(F)cc1 | 11.6
25 | CCn1c(=O)cc(OCC(=O)N2CCN(c3cccc(C(F)(F)F)c3)CC2)c2ccccc21 | -48.2
26 | O=C(COc1ccc(Cl)cc1)Nc1c(-c2cccs2)nc2ccccn12 | -14.4
27 | CCn1c(SCC(=O)N/N=C/C=C\c2ccccc2[N+](=O)[O-])nnc1-c1ccccc1 | -67
28 | Cc1ccc(C(C)C)c(OCC(=O)N2CCN(CC(=O)N3CCOCC3)CC2)c1 | 1.81

Row | Structure (SMILES) | hERG current change (%, negative = inhibition) at 10uM [%]
29 | CCOC(=O)c1ccc(NC(=S)N(CCCN(CC)CC)Cc2ccco2)cc1 | -76.7
30 | CCc1ccc(-c2nc(CS(=O)CC(=O)NCc3ccco3)c(C)o2)cc1 (stereo not shown) | 1.94
31 | Cc1cccn2c(=O)c3cc(C(=O)NC4CCS(=O)(=O)C4)n(Cc4ccccc4)c3nc12 (stereo not shown) | -4.36
32 | O=C(CCCN1C(=O)C2CCCCN2C1=O)N1CCN(c2ccc([N+](=O)[O-])cc2)CC1 (stereo not shown) | -74.7
33 | O=c1c2ccccc2nc(SCc2ccc([N+](=O)[O-])cc2)n1-c1ccccc1 | 10.9
34 | O=C(CN1C(=O)c2ccccc2C1=O)NCC(=O)OCC(=O)c1ccc(Cl)cc1 | 16.2
35 | O=C(Nc1nc2ccccc2n1Cc1ccc(Cl)cc1)c1ccco1 | 5.47
36 | Cc1ccc(OCC(=O)N/N=C\c2ccco2)c(C)c1 | -38
37 | Brc1ccccc1OCCCN1CCCC1.O=C(O)C(=O)O | -12.4
38 | Cc1c(C(=O)N/N=C/c2ccc(N(C)C)cc2)[nH]c2ccc(Cl)cc12 | 2.69
39 | CCn1c(SCC(=O)N/N=C/C(C)=C\c2ccco2)nnc1-c1ccccc1 | -39
40 | Oc1ccc(Cl)cc1C1=NNC(c2cccs2)C1 (stereo not shown) | 9.76
41 | O=C(Oc1ccc(F)cc1)c1ccc2c(=O)n3c(nc2c1)CCC3 | -21.6
42 | COc1ccc(OC)c(NC(=O)c2ccccc2NC(=O)c2ccco2)c1 | -75.6
43 | CCCc1[nH]n(-c2nc3ccccc3s2)c(=O)c1C=NCC1CCCO1 (stereo not shown) | -65.5
44 | COc1ccc(S(=O)(=O)NCC2CCCN(Cc3ccccc3C)C2)cc1 (stereo not shown) | -12.3
45 | COc1ccc(S(=O)(=O)N2CCC(C(=O)c3ccc4c(c3)OCCO4)CC2)cc1 | -6.76
46 | C#CC(C)(C)NC(=O)c1ccccc1OC | 1.69
47 | CCn1nc(C)c(Br)c1C(=O)Sc1ccccc1Cl | 21.2
48 | OC(c1ccccc1)(c1ccc(Cl)cc1)C1CN2CCC1CC2 (stereo not shown) | -56
49 | COC(=O)CCC(=O)NC1CC(C)(C)Cc2c1cnn2-c1ccccc1 (stereo not shown) | -12
50 | CCCN(CCC)CCN1C(=O)C2C(C(=O)Nc3cccc(SC)c3)C3C=CC2(O3)C1C(=O)NC1CCCCC1 (stereo not shown) | -68.2
51 | CN1CCN(c2nc(N)cc(=O)[nH]2)CC1 | 15.2
52 | Cc1cc(Cl)ccc1NC(=O)CN1C(=O)CSc2ccc(S(=O)(=O)N3CCOCC3)cc21 | -18.7
53 | CC(NC(=O)c1ccccc1F)c1nnc(SCC(=O)NC2=NCCS2)n1C (stereo not shown) | 22.3
54 | CCN1CCN(c2nc3sc4c(c3c(=O)n2-c2ccc(OC)cc2)CCCCC4)CC1 | -60.3
55 | Cl.c1ccc(Nc2nc(N3CCOCC3)c3ccccc3n2)cc1 | -14.2
